Assay outcomes (PubChem)
Shiga inhibitor = Shiga toxin inhibition | Vero cells, Shiga toxin protein synthesis inhibition reporter | inhibition, % at 38.7 µM | 290,000 compounds, 9.2% hits; in the data active means inhibition mostly above about 28%, no sharp cut-off; inactive means mostly below about 43%
NS1 function inh = influenza NS1 inhibition; Potency, µM (series often up to 46.1 µM); 270,000 compounds, 0.4% hits; AID 2326; calls by dose curve; further: actives are rising curves; nearly all actives have a fitted effect of over 50% in size
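In this qHTS, NS1 from influenza A is expressed in budding yeast, where it slows growth. Cells are switched from glucose to 2% galactose medium (pH 6.0, -URA), treated with compound, and growth recovery is read at OD600.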
Pf growth 48h = P. falciparum growth inhibition at 48 hours (one generation). 310,000 compounds, 5.9% hits. P. falciparum luciferase growth in erythrocytes, 48 h. Potency, µM (titrated, usually from 28.7 µM), usual class: inhibitors
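Firefly luciferase activity from engineered P. falciparum reports growth; inhibitors lower the luminescent signal. Cultures contained 2% hematocrit erythrocytes at 0.1% final parasitemia.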
CHX counter = counter-screen hit for Shiga toxin inhibitors, cycloheximide; 300,000 compounds, 12% hits; max response, %; cell reporter, cycloheximide protein synthesis inhibition counterscreen; AID 2314; in the data active means max response mostly above about 13%, no sharp cut-off; inactive means mostly below about 14%; further: read at 38.3 µM for the half of the compounds with a filed dose
Pf growth 96h = P. falciparum growth inhibition at 96 hour, primary screen for plastid delayed-death inhibitors. P. falciparum luciferase reporter growth, 96 h. Potency, µM (highest dose often 28.7 µM), usual class: inhibitors. 320,000 compounds, 6.9% hits
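96 h incubation, 37 C, 5% CO2, of luciferase-reporter P. falciparum-infected RBCs (2% hematocrit, 0.05% parasitemia final) with test compounds; endpoint luminescence.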
Of the large screens only hits and unclear results are named; the others gave an inactive call. Most compounds without a hit are left out; they make up all but 21% or so of the library. Unless noted, the call rests on the fitted dose curve; in most records, active means well fitted inhibition curve with a large enough effect; inconclusive means small, poorly fitted or top-dose-only effect, or another doubt; inactive means no such curve, though single readings can be large or run the other way.

COc1ccc(C(=O)Nc2ccc(Cl)cc2F)cc1S(=O)(=O)N1CCCC1	Pf growth 48h 12µM, Pf growth 96h 9.3µM (no result: Shiga inhibitor, NS1 function inh, CHX counter)
O=C(COC(=O)c1ccccc1C(=O)c1ccccc1)NCc1ccc(F)cc1	none (no result: NS1 function inh)
O=C(CCCn1c(=S)[nH]c2ccccc2c1=O)NC1CCCC1	Pf growth 96h 0.52µM
Cc1cc(C(=O)N/N=C/c2cccc([N+](=O)[O-])c2)c2ccccc2n1	none
COc1cccc(/C=C(\C#N)c2nc3ccccc3[nH]2)c1OCC(=O)O	Shiga inhibitor 67.3, CHX counter 31.2, Pf growth 96h inconclusive
CN(C)C1C(=O)C(C(N)=O)C(=O)C2(O)C(=O)C3C(=O)c4c(O)cccc4C(C)(O)C3C(O)C12 (stereo not given)	Pf growth 48h 9.53µM, Pf growth 96h 3.01µM (no result: NS1 function inh)
COC(=O)Nc1ccc(S(=O)(=O)N2CCC(C(=O)NC3CCCCC3)CC2)cc1	Pf growth 48h inconclusive, Pf growth 96h inconclusive
Cc1ccc(C(c2sc3ncnn3c2O)N2CCCCC2)cc1 (stereo not given)	Shiga inhibitor 37, NS1 function inh inconclusive, Pf growth 48h inconclusive, CHX counter 10, Pf growth 96h inconclusive
COC(=O)C1=C(c2ccccc2OCc2ccccc2)C[C@@H]2CC[C@H]1N2C(=O)NCCOc1ccccc1	Pf growth 48h 11.7µM, Pf growth 96h inconclusive (no result: Shiga inhibitor, NS1 function inh, CHX counter)
COc1ccc(N2CCN(C(=O)COC(=O)c3oc4ccccc4c3C)CC2)cc1	none (no result: Shiga inhibitor, NS1 function inh, CHX counter)
N#Cc1ccccc1Cn1c(=O)n(CCC(=O)NCc2ccco2)c(=O)c2ccccc21	Pf growth 96h inconclusive
O=C(O)c1cc([N+](=O)[O-])ccc1Nc1ccccc1	Pf growth 96h 10µM
COc1ccc(NC(=O)CCc2nc3ccccc3[nH]2)cc1	none (no result: NS1 function inh)
O=C(Cc1ccc(Cl)cc1)N1CCOCC1	Pf growth 96h 15µM
CN1CCN(CCCN2c3ccccc3Sc3ccc(C(F)(F)F)cc32)CC1	Pf growth 48h 10µM, Pf growth 96h 9.3µM
CS(=O)(=O)Nc1cccc(C2=NN(C(=O)c3ccccc3)C(c3cccs3)C2)c1 (stereo not given)	Pf growth 48h 13µM
O=C(O)Cn1nc(-c2ccccc2)c2ccccc21	none (no result: Shiga inhibitor, Pf growth 48h, CHX counter, Pf growth 96h)
O=C(N/N=C/c1cc([N+](=O)[O-])ccc1O)c1cccc2cc[nH]c12	Shiga inhibitor 31, Pf growth 48h inconclusive, CHX counter 33, Pf growth 96h 3.7µM
O=C(Nc1nnc(CSCc2ccc(Cl)cc2)s1)c1cccc([N+](=O)[O-])c1	Pf growth 96h inconclusive
CCOc1cc(CNc2cccc3ccccc23)cc(Br)c1OCC(=O)NC(C)(C)C	Pf growth 96h 9.3µM (no result: Pf growth 48h)
Cc1cc(C)nc(SCc2nnc(SCC(=O)Nc3ccc(C)c(C)c3)n2Cc2ccco2)n1	Pf growth 48h inconclusive, Pf growth 96h 13µM
FC(F)(F)c1cc(NC2CCCCC2)ccn1	Pf growth 96h inconclusive
CC(=O)Nc1nc(=O)c2ccccc2s1	none
CC(C(=O)c1c[nH]c2ccccc12)N1CCc2ccccc2C1 (stereo not given)	Pf growth 48h inconclusive, Pf growth 96h 2.9µM
OCC1OC(Oc2c[nH]c3ccccc23)C(O)C(O)C1O (stereo not given)	Pf growth 48h inconclusive (no result: Shiga inhibitor, NS1 function inh, CHX counter)
Cc1nnc(N/N=C/c2c[nH]c3ccccc23)[nH]c1=O	none
O=c1cc(O)nc[nH]1	none
CC1(C(=O)N2CCC(CC3CC(c4cccc(Br)c4)=NO3)(C(=O)NCC3CCCCC3)CC2)CC1 (stereo not given)	Pf growth 48h inconclusive, Pf growth 96h 2.9µM
Cc1onc(-c2ccccc2)c1C(=O)OCC(=O)Nc1cccc(Cl)c1	Pf growth 48h 12µM, Pf growth 96h inconclusive (no result: Shiga inhibitor, NS1 function inh, CHX counter)
Cc1nc2c(C)cccc2cc1C(=O)N/N=C/c1cccc([N+](=O)[O-])c1	none
CCCCn1c(=NC(=O)c2ccco2)c(C(=O)OCC)cc2c(=O)n3cccc(C)c3nc21	Pf growth 48h 11.7µM, Pf growth 96h 5.86µM
Cc1ccc(-c2cc(C(=O)Nc3nccs3)c3ccccc3n2)c(C)c1	Pf growth 48h inconclusive, Pf growth 96h 1.3µM
Cc1c(NC(=O)CSc2nnnn2-c2ccc(F)cc2)c(=O)n(-c2ccccc2)n1C	Pf growth 96h inconclusive
CCCn1cnnc1CNC(=O)C1CCC(=O)N(CCCc2ccccc2)C1 (stereo not given)	Pf growth 96h inconclusive
CCOC(=O)c1cnc(-n2nc(C)cc2C)nc1NNc1cc(-c2ccccc2)nc(C)n1	Pf growth 48h inconclusive, Pf growth 96h inconclusive
CCOc1ccc(C(=O)NC(=S)Nc2cccc(NC(=O)c3ccco3)c2)cc1[N+](=O)[O-]	none
Cc1cccc(N(Cc2ccccc2)C(=O)c2ccc(C)c(S(=O)(=O)N3CCOCC3)c2)c1	Pf growth 48h 7.4µM, Pf growth 96h inconclusive (no result: Shiga inhibitor, NS1 function inh, CHX counter)
CCc1ccc(S(=O)(=O)N2CCN(c3ccccc3OC)CC2)cc1	none (no result: Shiga inhibitor)
COc1ccc(NC(=O)CSc2nnc(NC(=O)c3ccco3)s2)cc1OC	none
CN(Cc1ccc(C(C)(C)C)cc1)C(=O)Cc1ccc(S(=O)(=O)N2CCOCC2)s1	Pf growth 48h 9.3µM, Pf growth 96h 13µM (no result: Shiga inhibitor, NS1 function inh, CHX counter)
Cc1ccc(SCC(=O)N2CC(C)OC(C)C2)cc1 (stereo not given)	NS1 function inh inconclusive
COc1ccc(C2c3c(ncn(CCCO)c3=N)Oc3ccc4ccccc4c32)cc1 (stereo not given)	Pf growth 48h 11.7µM, Pf growth 96h inconclusive
Clc1ccc(/C=N\Nc2ccccc2)cc1	Shiga inhibitor 27, Pf growth 96h inconclusive
O=C(O)C1CCCCN1C(=O)c1ccc(S(=O)(=O)N2CCCCCC2)cc1 (stereo not given)	none (no result: Shiga inhibitor, NS1 function inh, CHX counter)
N/C(=N\OC(=O)c1ccc(Br)o1)c1cccnc1	Shiga inhibitor 103, CHX counter 35 (no result: NS1 function inh)
CCN(CC)CCCN1C(=O)C(O)=C(C(=O)c2ccc(C)o2)C1c1ccc(C)o1 (stereo not given)	none
O=c1[nH]c(=S)n(-c2ccc(Cl)cc2)c(O)c1C=Nc1ccc(N2CCOCC2)cc1	Pf growth 96h inconclusive
COc1ccc(C2C3=C(CC(C)(C)CC3=O)Oc3ncn(CCO)c(=N)c32)cc1OC (stereo not given)	none (no result: Pf growth 48h)
Nc1nnc(SCC(=O)c2ccco2)s1	none
CCOC(=O)c1cc2c(=O)n3ccccc3nc2n(C(C)C)c1=NC(=O)c1c(-c2c(F)cccc2Cl)noc1C	NS1 function inh inconclusive, Pf growth 48h 3.7µM, Pf growth 96h inconclusive
C=C(C)CNC(=O)CCc1nnc(C2(c3ccc(Cl)cc3)CCC2)o1	Shiga inhibitor 75.5, CHX counter 43.6, Pf growth 96h inconclusive
COc1cccc(C(=O)C2CCCN(Cc3cccc(C)n3)C2)c1 (stereo not given)	Pf growth 48h 2.94µM, Pf growth 96h inconclusive
COc1ccc(-c2cc3c(=O)n(CC(=O)Nc4ccc(Cl)cc4)nc(C)n3n2)cc1	Pf growth 96h inconclusive
COc1ccc(OCC(O)Cn2c(=N)n(CCN3CCOCC3)c3ccccc32)cc1 (stereo not given)	Pf growth 48h inconclusive (no result: Pf growth 96h)
COc1ccccc1NC(=O)c1nn(C)cc1Br	none
CC(Oc1ccc2ccc(=O)oc2c1)C(=O)NC1CCN(Cc2ccccc2)CC1 (stereo not given)	Pf growth 48h inconclusive
COCc1cc(C)nc2sc(C(=O)Nc3ccc(OC)cc3)c(N)c12	CHX counter 29, Pf growth 96h inconclusive
Cc1nnc(NC(=O)CSc2nnc(CC(=O)Nc3ccccc3Cl)n2C)s1	none
COc1ccc(CCNC(=O)Cn2nnc(-c3ccc(N(C)C)cc3)n2)cc1OC	Pf growth 96h 4.1µM
Cc1c2c(n3c(nc4ccccc43)c1C#N)N(Cc1ccccn1)CC2	none (no result: Shiga inhibitor, Pf growth 48h, CHX counter, Pf growth 96h)
